Sampled rows, rich in hits. Any-hit rate of the full collection: about 6.7%.
Bead autofluor – counter-screen for toxin protease inhibitors: compound fluorescence | compound autofluorescence counterscreen, microsphere flow cytometry; hits give high values | fluorescence intensity (concentration not given with the values) | actives 3.1% (n = 360,000) | AID 624483; in the data active means fluorescence intensity above about 16000; inconclusive means no clear call, values can overlap the other calls
BoNT-A LC inh2 – BoNT/A light chain protease inhibitors, primary screen, biochemical, flow cytometry, MLPCN library; inhibition, % at 10 µM; multiplex microsphere protease substrate cleavage; actives 0.17% (n = 360,000); AID 588499, 2011
Anthrax LF inh2 – Bacillus anthracis LF protease inhibitors, primary screen, biochemical, multiplex microsphere, MLPCN library | multiplex microsphere protease cleavage assay | inhibition, % at 10 µM | actives 0.12% (n = 360,000)
BoNT-F LC inh – BoNT/F light chain protease inhibitors, primary screen, biochemical, flow cytometry, MLPCN library; Botulinum neurotoxin type F light chain protease (Clostridium botulinum); Multiplex microsphere protease cleavage assay; inhibition, % at 10 µM; actives 0.22% (n = 360,000); AID 588497, 2011; in the data active means inhibition above about 35%, passing the limit was not always enough; inconclusive means no clear call, values can overlap the other calls
FBA Mtb inh – Mtb FBA enzyme inhibitors, primary screen, biochemical, fluorescence, strain H37Rv. Fructose-bisphosphate aldolase (Mycobacterium tuberculosis (strain ATCC 25618 / H37Rv)), …. purified M. tuberculosis FBA, fluorescence read-out. inhibition, % at 1 µM. actives 2.3% (n = 360,000). AID 588726, 2011; in the data active means inhibition above about 27%
Target sequence (P9WQA3 whole entry, looked up): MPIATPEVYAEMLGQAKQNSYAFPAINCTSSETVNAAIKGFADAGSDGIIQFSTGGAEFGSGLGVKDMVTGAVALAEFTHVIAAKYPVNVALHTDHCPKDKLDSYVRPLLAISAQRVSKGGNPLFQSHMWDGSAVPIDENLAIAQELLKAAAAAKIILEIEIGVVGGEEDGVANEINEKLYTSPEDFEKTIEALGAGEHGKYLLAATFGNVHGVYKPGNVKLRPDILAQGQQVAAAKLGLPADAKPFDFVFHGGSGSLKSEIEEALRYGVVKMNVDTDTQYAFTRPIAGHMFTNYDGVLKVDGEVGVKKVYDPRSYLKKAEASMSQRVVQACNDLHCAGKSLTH
GDH-TPI counter – GDH-TPI coupling enzyme inhibitors, primary screen, artefact control for M. tuberculosis FBA inhibitor project, biochemical, absorbance, full deck. GDH-TPI coupled enzyme counterscreen, NADH absorbance. inhibition, % at 4.8 µM. actives 1.2% (n = 360,000). AID 588335, 2011; in the data active means inhibition above about 30%
Of the large screens only hits and unclear results are named; the others gave an inactive call. Unless noted, no stated cut-off is given here; in the data, active means inhibition above about 30%; inconclusive means no clear call, values can overlap the other calls; inactive means below that.

N#Cc1c(N)n(-c2ccccc2N)c2nc3ccccc3nc12	none
O=C(COc1ccc(F)cc1)Nc1ccc(-n2cnnn2)cc1	Bead autofluor 20385, BoNT-A LC inh2 inconclusive
CCCCN(CCCC)C1=Nc2ccccc2N/C1=C(/C#N)C(=O)OCC	BoNT-A LC inh2 65, Anthrax LF inh2 40
COC(=O)c1sc(NC(=O)COc2ccccc2C)nc1C	none
N#Cc1nc(-c2ccccc2F)oc1N1CCCCC1	FBA Mtb inh active
CCCCn1c(=NC(=O)c2cccnc2)c(C#N)cc2c(=O)n3cccc(C)c3nc21	FBA Mtb inh 194
CC(=O)Nc1ccc(NC(=O)CSc2nccn2Cc2ccccc2)cc1	Bead autofluor 20023
CCOC(=O)CN(c1ccccc1)S(=O)(=O)c1ccc(F)cc1	none
Cc1ccc(SCc2cn3c(C)cc(C)nc3n2)cc1	none
N#Cc1c(N)n(CCNC(=O)c2cccs2)c2nc3ccccc3nc12	FBA Mtb inh active
CCOc1ccc(Nc2oc(-c3cccc(Cl)c3)nc2C#N)cc1	Bead autofluor 23170, BoNT-A LC inh2 inconclusive
COc1cc2c(cc1OC)CN(C(=O)Nc1ccccc1)CC2	none
COc1ccc(OC)c(/C=C/C(=O)OCC(=O)N2CCCCC2)c1	none
CCN(CCO)c1ccc(-n2c(N)c(C(=O)OC)c3nc4ccccc4nc32)cc1	none
Cc1cccc(OCC(=O)NCCN2CCOCC2)c1	Bead autofluor 20366
CCCC(=O)Nc1ccc(-c2cn3cccnc3n2)cc1	FBA Mtb inh active
O=C(CCN1C(=O)c2ccccc2C1=O)OCn1nnc2ccccc2c1=O	none
COc1ccccc1C(=O)NC(CCSC)C(=O)NCc1ccccn1 (stereo not drawn)	none
COCCCNc1nc2nonc2nc1N(C)CC1CCCN1C (stereo not drawn)	GDH-TPI counter 36
COc1ccc(N2CCN(C(=O)c3cc4c(s3)CCCCC4)CC2)cc1	none
Nc1nc(N)c(N=O)c(OCC2CCCCC2)n1	GDH-TPI counter 34
CC(C)(C)c1ccc(-c2nc(C#N)c(NCc3cccnc3)o2)cc1	Bead autofluor 17505
CCN1C(=O)CC(N2CCN(c3ccc(C(=O)c4ccncc4)cc3)CC2)C1=O (stereo not drawn)	Bead autofluor 20385, BoNT-A LC inh2 inconclusive
Cc1c(NC(=O)c2ccc(N(C)S(C)(=O)=O)cc2)c(=O)n(-c2ccccc2)n1C	none
CN1C(=O)C(=Cc2ccc(N3CCCCCC3)cc2)C(=O)N(C)C1=O	BoNT-F LC inh inconclusive, GDH-TPI counter 54
CCOC(=O)/C(C#N)=C/c1c[nH]c2ccccc12	none
O=C1CN(C(=O)COC(=O)c2ccccc2NCc2ccco2)c2ccccc2N1	FBA Mtb inh 61
CCc1cc(C(=O)NNC(=S)NCc2ccccc2)cs1	none
CSc1nc2ccc(NS(=O)(=O)c3ccc(CNC(C)=O)cc3)cc2s1	none
CN(c1ccccc1C(=O)O)S(C)(=O)=O	Bead autofluor 18576
CC(=O)c1c(COC(=O)c2ccncc2)nc2ccccc2[n+]1[O-]	none
O=C(COc1ccccc1)NCC(=O)N/N=C/C=C/c1ccccc1	none
COc1ccc(-c2cc3ccc(OCC(C)=O)cc3oc2=O)cc1	FBA Mtb inh 155
COc1ccc(-c2cc(C(=O)NCCCN3CCOCC3)on2)cc1OC	none
Nc1nc(Cl)cc(Oc2ccccc2F)n1	none
CC(=O)C1C2c3ccccc3OC1(C)N=c1s/c(=C/c3cnn(C)c3)c(=O)n12 (stereo not drawn)	GDH-TPI counter 38
CCOC(=O)C1CCN(Cc2nc(-c3ccc(OC)c(OC)c3)no2)CC1	none
COc1cc(-c2cnc3c(NC=O)cc(-c4ccc(N5CCN(C)CC5)cc4)cn23)cc(OC)c1OC	none
Cc1ccc(S(=O)(=O)N2CCOCC2)cc1C(=O)Nc1c(C)n(C)n(-c2ccccc2)c1=O	Bead autofluor 22630, BoNT-A LC inh2 inconclusive
Cc1ccc(C(=O)NC2CC(C)(C)NC(C)(C)C2)cc1S(=O)(=O)N1CCOCC1	none
CC(=O)c1c(N2CCN(Cc3ccccc3)CC2)nc(=S)n(Cc2ccccc2)c1C	BoNT-A LC inh2 41.9
Cc1cc(C)[n+](-c2ccc(C(C)C)cc2)c2[nH]c(=O)[nH]c(=O)c12	FBA Mtb inh active
Cn1c(CC(=O)Nc2ccccc2)nnc1SCC(=O)NC1=NCCS1	none
O=C(NCC(c1ccco1)N1CCCC1)c1cc2ccccc2s1 (stereo not drawn)	Bead autofluor 16777
Cc1ccccc1CC(=O)Nc1ccc2c(c1)c(=O)n(C)n2-c1cccs1	none
CC1=Nn2c(nnc2-c2cc(-c3ccccc3)n[nH]2)SC1	none
CCCCNC(=O)c1cc2c(=O)n3cccc(C)c3nc2n(CCN2CCOCC2)c1=N	FBA Mtb inh 137
COc1ccc2cc(C3=CC(=O)CCC3)ccc2c1	GDH-TPI counter 31.5
O=C1/C(=C/c2cccnc2)Oc2cc(OS(=O)(=O)c3ccccc3)ccc21	GDH-TPI counter 46
O=C(c1ccc(F)cc1)c1cc2ccc(O)cc2oc1=O	none
COc1cc(C2C(C(=O)N3CCOCC3)=C(C)NC3=C2C(=O)CCC3)ccc1OC(C)=O (stereo not drawn)	none
COc1ccc(-c2nnc3ccc(SC)nn23)cc1	Bead autofluor 17068
O=C(O)c1cn(-c2ccccc2)nc1-c1cccnc1	Bead autofluor 20326
O=C(COc1ccc(S(=O)(=O)NC2CCCCC2)cc1Cl)N1CCN(c2ccccc2)CC1	Bead autofluor 22544, BoNT-A LC inh2 inconclusive
Cc1ccc(-c2nnc(NC(=O)c3ccco3)s2)cc1	none
O=C(CCN1C(=O)/C(=C/C=C/c2ccccc2)SC1=S)Nc1nc2ccccc2s1	BoNT-A LC inh2 56.5
COc1ccc(-c2cc(C(=O)NCCCN3CCOCC3)c3ccccc3n2)cc1OC	BoNT-F LC inh inconclusive
COc1ccc2ccccc2c1/C=N\NC(=O)c1cccnc1	GDH-TPI counter 35 (no result: Bead autofluor, BoNT-A LC inh2, Anthrax LF inh2, BoNT-F LC inh)
CCCCNC(=O)N(O)C1N(/N=C/c2ccccc2OC)C(=S)SC1(C)C (stereo not drawn)	BoNT-F LC inh 62
O=C1CC(N2CCN(c3ccc(Cl)c(Cl)c3)CC2)C(=O)N1 (stereo not drawn)	Bead autofluor 21082
CC(C)Oc1ccc(C(=O)NCc2ccco2)cc1	none
CC(OC(=O)c1ccc([N+](=O)[O-])s1)C(=O)Nc1ncc(Cl)cc1Cl (stereo not drawn)	none

Source: PubChem BioAssay
